14 compounds from the supplement of paper PMC6805474 can be followed below.

SMILES strings stand for the structures.

The assay concerns Schistosoma mansoni schistosomula (LE). Nature of the assay: XTT viability relative to DMSO control; higher = more viable (less active). Particulars: 72 h; 10 µM. On the procedure:
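XTT/PMS was then added for a further 24 h (72 h total) and A450 was read. % viability = (sample - heat-killed control)/(DMSO control - heat-killed control) x 100, from duplicate wells in two independent experiments.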
In general terms: Tetrazolium dyes change colour on reduction, which living cells bring about.
`CCc1nn(C)c(C(=O)NCc2ccc(Oc3ccc(C)cc3)cc2)c1Cl`: the XTT viability was 72.8%.
For `O=C1O[C@@H](CO)CN1c1cc(F)c(C2=CCN(Cc3ccccc3)CC2)c(F)c1` the value was 127%; for `CC1(C)OB(O)c2ccc(C3=NOC(c4cc(Cl)c(F)c(Cl)c4)(C(F)(F)F)C3)cc21` (centres undefined), 33.5%.
For `Cc1nn(Cc2ccccc2)c(Cl)c1C(=O)NC1CCCCCC1`, the XTT viability was determined as 87.9%.
The same measure for `CC1COC(Cn2cncn2)(c2ccc(Oc3ccc(Cl)cc3)cc2Cl)O1` (centres undefined): 47.3%; for `CO[C@@H]1CN(c2ccc(C#CC3(O)CN4CCC3CC4)c(Cc3ccccc3)n2)C[C@H]1O` (some centres undefined): 90.7%; for `O=C1O[C@@H](COc2ccon2)CN1c1cc(F)c(C2=CCN(Cc3ccccc3)CC2)c(F)c1`: 72.9%.
For `CO/N=C(\C(=O)OC)c1ccccc1CO/N=C(\C)c1cccc(C(F)(F)F)c1` the value was 109%.
With `Cc1cccc(C(=O)Nc2ccnc(N(C)C3CCN(CC(C)C)CC3)c2)c1`, the XTT viability was 125%.
For `CC(C)(C)C(O)C(Oc1ccc(-c2ccccc2)cc1)n1cncn1` (centres undefined) the value was 106%; for `CO/C=C(/C(=O)OC)c1ccccc1Oc1cc(Oc2ccccc2C#N)ncn1`, 79.5%.
The same measure for `Nc1c2c(nc3sc4c(c13)CCCC4)CCCC2`: 89.4%; for `Cc1nn(C)c(C)c1NS(=O)(=O)c1c(Cl)cc(-c2ccnc(N3CCNCC3)c2)cc1Cl`: 121%; for `Cc1cc(C2=NOC(c3cc(Cl)c(F)c(Cl)c3)(C(F)(F)F)C2)ccc1C(=O)NCc1ccc2c(c1)C(C)(C)OB2O` (centres undefined): 23.2%.
